# DENV2 CPE – DENV2-induced cell death inhibition. CPE inhibition, % at 9.99 µM. hit rate 1.7% among 350,000. DENV2-infected cells, cytopathic effect rescue, plate reader. AID 651640; in the data active = CPE inhibition above about 20%, passing the limit was not always enough; inconclusive = no clear call, values can overlap the other calls; tested in BHK-21 cells
# ERp5 block – inhibitors of human ERp5 | hit rate 0.05% among 350,000 | ERp5 insulin aggregation, absorbance 650 nm, 90 min | inhibition, % at 9.99 µM | Q15084;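 active = mean replicate inhibition above about 25%, with every replicate also reaching it, limit read from the data, passing the limit was not always enough; inconclusive = only one of those two criteria met; inactive = neither criterion met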
# SIRT5 block – sirtuin-5 (human) deacylase inhibition; Q9NXA8; Purified SirT5, succinyl-peptide AMC, trypsin-coupled fluorescence; inhibition, % at 15 µM; hit rate 1.1% among 330,000; AID 652115; in the data active = inhibition above about 15%; inconclusive = no clear call, values can overlap the other calls
# Target sequence (Q9NXA8 whole entry, looked up): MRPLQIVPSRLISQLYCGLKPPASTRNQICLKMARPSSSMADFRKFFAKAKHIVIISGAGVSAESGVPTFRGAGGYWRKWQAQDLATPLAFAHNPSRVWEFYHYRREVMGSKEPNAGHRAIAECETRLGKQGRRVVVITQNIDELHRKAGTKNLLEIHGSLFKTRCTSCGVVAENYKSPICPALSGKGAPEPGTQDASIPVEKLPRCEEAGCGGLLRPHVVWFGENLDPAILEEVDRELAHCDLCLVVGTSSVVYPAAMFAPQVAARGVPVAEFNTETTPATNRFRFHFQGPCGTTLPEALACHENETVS
# Rtt109 Vps75 – blocks Candida albicans Rtt109/Vps75 acetyltransferase activity; Q5AAJ8; purified Rtt109/Vps75, ThioGlo CoA-SH fluorescence, 4 h; inhibition, % at 34.9 µM; hit rate 0.16% among 330,000; AID 540336;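 active = inhibition of at least 50% in every replicate; inconclusive = best replicate reaches 50% inhibition but some replicates fall short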
# PDI turbidity – PDI (human) enzyme inhibition; AID 588391; hit rate 0.052% among 350,000; PDI insulin aggregation turbidity, A650, 90 min; inhibition, % at 10 µM;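 active = mean inhibition across replicates of 30% or more, whatever share of single replicates reach that level; inconclusive = mean inhibition below 30% while every single replicate reaches 30%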
# Numbers stand for hits; . = inactive; ? = inconclusive; / = not tested or not shown; + = active, no number; ! = not active in a repeat. This is a sample that favours compounds with a hit; in the whole collection about 2.3% have one here.
SMILES,DENV2 CPE,ERp5 block,SIRT5 block,Rtt109 Vps75,PDI turbidity
C[C@@H]1CN([C@@H](C)CO)S(=O)(=O)c2ccc(C#Cc3ccncc3)cc2O[C@H]1CN(C)S(=O)(=O)c1ccc(F)cc1,/,.,.,/,/
Cn1ccnc1C(OC(=O)c1ccc(Cl)cc1)C(F)(F)F (configuration not stated),.,.,.,.,.
O=C(C[C@@H]1CC[C@@H](NC(=O)Nc2cc(F)ccc2F)[C@@H](CO)O1)Nc1ccccc1,.,.,.,/,/
CCOC(=O)C1(C)CCCN(C(=O)c2cccc(C#N)c2)C1 (configuration not stated),.,.,15.5,/,.
CCC[N+](CC#Cc1ccccc1)(CCC)CC(=O)OC,/,/,/,.,.
COc1ccc(CN(C)C[C@@H]2Oc3ccc(NC(=O)CCC(F)(F)F)cc3C(=O)N([C@H](C)CO)C[C@H]2C)cc1,.,.,29.3,/,/
COc1ccc2c3c(n(C)c2c1)[C@H](CO)N(C(=O)C1CCCC1)CC31CCN(C(=O)CN(C)C)CC1,.,.,.,/,/
CC(=O)c1cccc(NC(=S)N2CCN(S(=O)(=O)c3ccccc3)CC2)c1,69,.,.,.,.
O=C(COC(=O)c1ccc(Br)o1)Nc1ncc([N+](=O)[O-])s1,.,.,16.2,.,.
O=C(C[C@H]1CC[C@@H](NS(=O)(=O)c2ccccc2)[C@@H](CO)O1)NCc1ccncn1,.,?,21,/,/
COc1cc(NC(=O)COc2c(C)cc(C)cc2[N+](=O)[O-])c(OC)cc1Cl,.,.,.,52,.
C[C@@H]1CN([C@@H](C)CO)C(=O)c2cc(C#Cc3ccccc3F)cnc2O[C@H]1CN(C)S(=O)(=O)c1ccccc1F,35,.,.,/,/
C[C@@H]1CCCCO[C@H](CN(C)S(=O)(=O)c2ccc(Cl)cc2)[C@H](C)CN([C@H](C)CO)C(=O)c2cc(N(C)C)ccc2O1,89,.,.,/,/
CCC(=O)N1[C@@H]2c3ccc(C4=CCCC4)c(=O)n3C[C@@H]2[C@@H](CO)[C@@H]1C(=O)NC1CCC1,.,.,.,/,/
Cc1ccccc1C[n+]1cccc2ccccc21,31,.,.,.,.
C[C@@H]1CN([C@H](C)CO)C(=O)c2cc(NC(=O)NC3CCCCC3)ccc2O[C@H]1CN(C)C(=O)Nc1ccc(C(F)(F)F)cc1,.,.,.,/,/
Cc1c(NCc2cccnc2)cccc1C(=O)O,.,.,.,.,.
COc1ccc(NC(=O)/C=C/c2cccc(Br)c2)cn1,.,.,.,.,.
CCC(=O)N[C@H]1CC[C@H](CC(=O)NCC2CCCCC2)O[C@H]1CO,.,.,.,/,/
O=S(=O)(c1ccc(F)cc1)N1CC[C@@H]2[C@@H](CO)Nc3ccc(-c4ccc(F)cc4)cc3[C@@H]21,51,/,/,/,/
COc1ccc([Si](C)(C)[C@@H]2[C@@H](CCO)O[C@]3(C(=O)N4c5c(cc(OC)cc53)C(C)=CC4(C)C)[C@H]2C)cc1,.,.,15,/,/
CC(C)NC(=O)Nc1ccc2c(c1)C(=O)N([C@H](C)CO)C[C@H](C)[C@@H](CN(C)S(=O)(=O)c1cccs1)OCCCC[C@H](C)O2,.,.,.,/,/
CCCNC(=O)N1CC2(CN(S(C)(=O)=O)C2)c2c(n(C)c3cc(OC)ccc23)[C@H]1CO,.,.,.,/,/
COc1ccc2c3c([nH]c2c1)[C@H](CO)N(Cc1ccc(Cl)cc1)CC31CN(Cc2ccccc2)C1,.,/,/,/,/
Cc1ccc([C@@H]2CC=C(C(=O)O)[C@H](c3ccc(Cl)cc3)N2S(=O)(=O)c2ccc(C)cc2)cc1,.,.,.,.,.
SMILES,DENV2 CPE,ERp5 block,SIRT5 block,Rtt109 Vps75,PDI turbidity
CC(Oc1ccc2ccc(=O)oc2c1)C(=O)NC(Cc1c[nH]c2ccc(O)cc12)C(=O)O (configuration not stated),102,.,.,.,/
CC1CCCN(CCCOc2ccc(Br)cc2Cl)C1 (configuration not stated),34.0,.,.,.,.
COc1ccc(-c2ccc3c(c2)[C@@H]2[C@@H](CCN2S(=O)(=O)c2ccccc2F)[C@@H](CO)N3)cc1,.,/,/,/,/
C[C@@H]1CN([C@@H](C)CO)C(=O)c2cc(N(C)C)ccc2O[C@@H](C)CCCCO[C@H]1CN(C)Cc1ccc(C(F)(F)F)cc1,.,.,.,/,/
COCCN(C[C@@H]1N[C@@H](CO)[C@H]1c1ccc(-c2ccc(F)cc2)cc1)C(C)=O,.,.,.,/,/
COc1ccc(S(=O)(=O)N2CCOC2CNC(=O)C(=O)NCc2ccccn2)cc1 (configuration not stated),.,.,.,.,.
C[C@H]1CN([C@@H](C)CO)C(=O)c2cc(NC(=O)c3ccncc3)ccc2O[C@H]1CN(C)Cc1ccc(C(=O)O)cc1,42!,.,.,.,.
CCNC(=O)C[C@@H]1CC[C@H]2[C@H](COc3ccc(NS(=O)(=O)c4ccccc4C)cc3C(=O)N2C)O1,.,.,.,/,/
C[C@@H]1COC(=O)[C@H](CC(=O)OC(C)(C)C)C/C=C\C[C@H](CC(=O)NCCO)C(=O)N1,.,.,/,.,.
O=C(Cn1ccc2cc(S(=O)(=O)N3CCCCC3)ccc21)NCc1ccccc1F,.,.,.,.,.
CNC[C@H]1Oc2cc(-c3ccccc3F)ccc2S(=O)(=O)N([C@H](C)CO)C[C@@H]1C,.,.,.,/,/
CN(C)CC(=O)Nc1ccc2c(c1)[C@H]1C[C@@H](CC(=O)NCC3CC3)O[C@H](CO)[C@H]1O2,.,.,.,/,/
C[C@@H]1CN([C@@H](C)CO)C(=O)c2cc(NC(=O)c3ccncc3)ccc2O[C@@H](C)CCCCO[C@@H]1CN(C)Cc1ccc(C(F)(F)F)cc1,.,.,16,/,/
CN(C)C(=O)C[C@H]1CC[C@H]2[C@@H](COc3ccc(NC(=O)c4cnccn4)cc3C(=O)N2C)O1,60,.,.,/,/
Nc1ccc(Nc2ccccc2)c(S(=O)(=O)O)c1,.,.,55,.,.
C[C@H]1CN([C@@H](C)CO)S(=O)(=O)c2ccc(C#Cc3ccccc3)cc2O[C@@H]1CN(C)S(=O)(=O)c1cn(C)cn1,34,.,.,/,/
CCN(CC)c1ccc(N=Cc2ccccc2[N+](=O)[O-])cc1,.,.,.,.,.
CCCCNc1c(-c2ccc(-c3cccc(Cl)c3)cc2)nc2ccc(Cl)cn12,58.6,.,/,.,.
Cc1ccc(S(=O)(=O)Nc2ccc3c(c2)C(=O)N([C@@H](C)CO)C[C@@H](C)[C@@H](CN(C)C(=O)Nc2ccc(C(F)(F)F)cc2)OCCCC[C@@H](C)O3)cc1,.,.,15.3,/,/
C[C@@H](NC(=O)C[C@H]1C=C[C@H](NC(=O)C2CC2)[C@@H](CO)O1)c1ccccc1,.,.,17,/,/
C[C@H]1CN([C@@H](C)CO)S(=O)(=O)c2ccc(-c3cccc(F)c3)cc2O[C@@H]1CN(C)C(=O)Nc1cc(F)ccc1F,.,.,18.7,/,/
Cc1noc(C)c1NC(=O)Nc1ccc2c(c1)C(=O)N([C@@H](C)CO)C[C@H](C)[C@@H](CN(C)Cc1ccc(C(F)(F)F)cc1)OCCCC[C@H](C)O2,.,.,.,/,/
C[C@H]1CN([C@@H](C)CO)C(=O)c2cc(NC(=O)CCCN(C)C)ccc2O[C@@H]1CN(C)S(=O)(=O)c1ccc(Cl)cc1,+,.,.,/,/
O=C(C[C@H]1CC[C@@H]2[C@H](COC[C@H](O)CN2Cc2ccc(Oc3ccccc3)cc2)O1)N1CCCCC1,.,.,.,/,/
C[C@@H]1CN([C@@H](C)CO)C(=O)Cc2cc(NC(=O)Nc3cccc4ccccc34)ccc2O[C@H]1CN(C)C(=O)Nc1ccc(F)cc1,.,.,.,/,/
COc1ccc(C(CCN2CCOCC2)c2c(OC)cc(OC)c3c(C)cc(=O)oc23)cc1 (configuration not stated),55.8,.,.,.,.
c1ccc2c(C[C@@H]3CNCCN3CCCCC3CCCCC3)cccc2c1,24,.,.,.,.
